Source: PubChem BioAssay (National Center for Advancing Translational Sciences (NCATS))
D3 antag = blocks the human D3 dopamine receptor | D3R cells, DiscoveRx beta-arrestin luminescence, antagonist mode; active compounds read low | actives 2.5% (n = 360,000) | max response, negative = inhibition, % | P35462; in the data active = max response below about -50%; inconclusive = no clear call, values can overlap the other calls; note: % is set by controls: 0 for no effect and ±100 for the full control effect
Target sequence (P35462 whole entry, looked up): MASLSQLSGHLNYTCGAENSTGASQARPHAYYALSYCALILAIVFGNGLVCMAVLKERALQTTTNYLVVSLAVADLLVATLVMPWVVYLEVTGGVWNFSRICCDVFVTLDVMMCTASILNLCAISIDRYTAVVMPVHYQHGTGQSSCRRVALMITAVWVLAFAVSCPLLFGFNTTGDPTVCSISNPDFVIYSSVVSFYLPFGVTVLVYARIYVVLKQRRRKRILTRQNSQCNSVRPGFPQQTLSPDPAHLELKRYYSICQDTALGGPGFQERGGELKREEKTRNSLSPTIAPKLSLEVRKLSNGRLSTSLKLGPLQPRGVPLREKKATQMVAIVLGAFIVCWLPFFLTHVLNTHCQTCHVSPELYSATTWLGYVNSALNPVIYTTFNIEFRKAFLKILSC
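Cells plated overnight at 1500 cells/well, then exposed to library compounds with dopamine controls for 90 minutes at 37 degrees C. DiscoveRx reagent added for 30–60 minutes at room temperature; luminescence read, quantitative HTS format.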
SW480 rerep = inducers of DNA re-replication in SW480 colon cancer cells; Potency, µM (top dose mostly 46.1 µM), for the others: at the highest dose re-replication activation, actives largely listed as activators; SW480 DNA re-replication, Hoechst DNA content imaging, 48 h; actives 1.8% (n = 340,000); note: potency is the fitted concentration of half-maximal effect; % of control where 0% means no effect; nearly all actives have a fitted effect of over 55% in size
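DNA re-replication was detected as more nuclei of elevated Hoechst intensity after 48 hr exposure to compound (23 nL pinned per well of 250 cells).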
KB-V1 MDR tox = kills drug-selected multidrug resistant KB-V1 cells; Potency, µM (top dose mostly 46.1 µM), usual class: cytotoxic; AID 1347076; actives 3.4% (n = 400,000); KB-V1 MDR cells viability, CellTiter-Glo, 72 h; note: potency is the fitted concentration of half-maximal effect; % is set by controls: 0 for no effect and ±100 for the full control effect; nearly all actives have a fitted effect of over 60% in size
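Cytotoxicity via CellTiter-Glo luminescence after 72 h compound exposure at 37 degrees C. Cells: drug-selected KB-V1 line, DMEM phenol-red free plus 10% FBS. Compounds tested at multiple concentrations; normalized data fitted to concentration-effect curves.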
D3 ag = D3 dopamine receptor (human) agonism. max activation, %. D3R DiscoveRx beta-arrestin cells, luminescence, 90 min. actives 0.58% (n = 410,000); in the data active = max activation above about 30%; note: 0% is about no effect
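Agonist-mode cell screen: cells plated at 1500/well and incubated overnight at 37 °C, then exposed to library compounds for 90 min at 37 °C. Detection reagent was added for 30–60 min at room temperature, and luminescence was read.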
MCF10A rerep = induces DNA re-replication in MCF 10a normal breast cells; MCF 10A DNA re-replication, Hoechst nuclear intensity, 48 h; Potency, µM (series often up to 46.1 µM), for the others: at the top dose activity, positive = re-replication, usual class: activators; actives 2.9% (n = 350,000); AID 624296; note: potency is the fitted concentration of half-maximal effect; % of control where 0% means no effect; nearly all actives have a fitted effect of over 50% in size
KB-3-1 tox = kills parental KB-3-1 adenocarcinoma cells; actives 1.4% (n = 400,000); Potency, µM (series often up to 46.1 µM), hits mostly cytotoxic; KB-3-1 viability, CellTiter-Glo ATP luminescence, 72 h; note: potency is the fitted concentration of half-maximal effect; % is set by controls: 0 for no effect and ±100 for the full control effect; nearly all actives have a fitted effect of over 60% in size
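Cytotoxicity in the drug-sensitive parental line KB-3-1 was scored as loss of CellTiter-Glo luminescence following 72 h incubation with compound. Values come from curve fitting of normalized concentration-response data.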
* hit, by the source's call; i = inactive; ? = inconclusive; nt = not tested or not shown. Hits are enriched below; roughly 8.9% of the tested compounds scored in any of these assays. Unless noted, calls come from the whole dose curve; as a rule, active = well fitted curve in the direction sought with a large enough effect; inconclusive = small, poorly fitted or top-dose-only effect, or another doubt; inactive = no such curve, though single readings can be large; an effect the other way counts as inactive or inconclusive.

SMILES	D3 antag	SW480 rerep	KB-V1 MDR tox	D3 ag	MCF10A rerep	KB-3-1 tox
COc1cccc(NC(=O)C2(C)CCN2C(=O)Cc2ccc(-c3ccccc3)cc2)c1 (configuration not stated)	29	nt	i	10	nt	i
COc1ccc(C(=O)Nc2nc(-c3ccc([N+](=O)[O-])cc3)c(-c3ccc(OC)cc3)s2)cc1	-52*	6%	i	-10	?	i
CN(C)c1ccc(N=Cc2ccnc3ccccc23)cc1	nt	nt	i	nt	nt	i
Cc1ccc(C(=O)N2N=C(c3ccccc3O)CC2c2ccccc2)cc1 (configuration not stated)	4	3%	i	13	2%	i
Cc1cccc(C)c1C(=NCCN(C)C)c1ccccc1	?	-14%	i	-11	2%	i
N#Cc1ccccc1S(=O)(=O)N1CCN(C(=O)C2CC(=O)N(c3ccc4c(c3)OCCO4)C2)CC1 (configuration not stated)	?	-2%	i	-11	-7%	i
CCOC(=O)C1CCN(C(=O)CN(C)S(=O)(=O)c2cc(C)ccc2OC)CC1	-27	2%	23µM*	-24	1%	i
CC1CCCC(NC(=O)CSc2n[nH]c(=O)n2Cc2ccccc2)C1C (configuration not stated)	-4	-3%	i	48*	-12%	i
COc1ccccc1-c1nnc(NC(=O)c2ccc3c(c2)OCO3)s1	-3	5.8µM*	6.5µM*	4	?	5.8µM*
CC(=O)c1cc(-c2ccccc2)n(CC(=O)NCCc2ccc(C)cc2)c1C	nt	nt	i	2	nt	i
O=C(O)COc1ccc(/C=N/NC(=O)c2ccc(-c3csc(Nc4ccc(Cl)cc4)n3)cc2)cc1	3	-11%	i	17	9.2µM*	i
OCC1OC(n2ccc3c(NO)ncnc32)C(O)C1O (configuration not stated)	?	?	0.52µM*	-6	0.16µM*	0.46µM*
CS(=O)(=O)N(CC(=O)Nc1cc(Cl)ccc1Cl)c1ccccc1	14	5%	16µM*	17	15%	i
Cc1cc2c(C)nc(N/N=C/c3ccc(F)cc3)nc2o1	-56*	-3%	i	3	-4%	i
CC1=Nc2ccc(C)cc2/C1=C/c1c(N)n2c(S(=O)(=O)C(C)C)nsc2nc1=O	0	13%	i	-21	?	i
COCCCNC(=O)CSC1=Nc2ccccc2C2=NC(CCC(=O)NCc3ccccc3OC)C(=O)N12 (configuration not stated)	nt	nt	i	-15	nt	i
O=C(Nc1ccccc1)c1ccc(S(=O)(=O)NCc2ccco2)cc1	12	3%	i	-1	1%	i
COc1ccc(CN2CC(COCc3ccccc3)Oc3ccccc3S2(=O)=O)cc1 (configuration not stated)	0	-2%	i	41*	2%	i
CN1CCCN(C(=O)c2cc3c(s2)CCCC3)CC1	-56*	-5%	i	-21	?	i
COc1cc(/C=C(\C#N)c2nc3ccccc3[nH]2)ccc1OC(=O)c1ccco1	?	9%	?	-9	?	i
COc1cccc(OC)c1C(=O)Nc1ccc(S(=O)(=O)Nc2nccc(C)n2)cc1	nt	nt	i	3	nt	i
CCc1c(-c2cccc(OC)c2)ncn1Cc1cccc(-c2ccccc2)c1	23	nt	?	7	nt	?
COc1ccc(NS(=O)(=O)c2cc(NC(=O)/C=C/c3ccccc3OC)ccc2N2CCCCC2)cc1	-29	-4%	5.2µM*	-10	14%	i
CN(C)C(CN1C(=O)C2CC=CCC2C1=O)c1cn(C)c2ccccc12 (configuration not stated)	-27	4.1µM*	i	-3	-1%	i
COc1cc(NC(=O)c2nc(-c3ccncc3)no2)cc(OC)c1OC	nt	nt	i	-10	nt	i
SMILES	D3 antag	SW480 rerep	KB-V1 MDR tox	D3 ag	MCF10A rerep	KB-3-1 tox
CN(C)c1ccc(/C=C/c2c3c(nc4ccccc24)CCCC3)cc1	nt	nt	i	nt	nt	i
Cc1cc(C(=O)CC#N)c(C)n1-c1ccc(OC(F)F)cc1	7	-15%	?	1	?	?
CC1(C)COC(Cc2ccccc2)=N1	29	nt	i	0	nt	?
Cc1ccc(C(=O)Nc2nnc(S(=O)(=O)N3CCOCC3)s2)cc1	-57*	-17%	i	-9	13%	i
O=C(c1ccc(CN2CCOCC2)cc1)N1CCC(Cc2ccccc2)CC1	?	1%	21µM*	-6	?	i
COc1ccc(/C=N/OCC(=O)N2CC3(C)CC2CC(C)(C)C3)cc1OC (configuration not stated)	-11	-5%	16µM*	20	-2%	i
CCOc1ccc(NC(=O)CNC(=O)c2ccc(OC)cc2)cc1	5	-14%	i	0	-1%	?
COc1ccc(CNC(=O)COC(=O)Cc2ccc(Cl)cc2Cl)cc1	-80*	4%	i	13	10%	i
CCCCNC(=O)CCCCCn1c(=O)[nH]c2ccccc2c1=O	nt	nt	i	-10	nt	i
N#Cc1ccccc1Cn1c(=O)n(Cc2ccc(C(=O)NC3CCN(Cc4ccccc4)CC3)cc2)c(=O)c2ccccc21	nt	nt	?	-10	nt	i
Cc1ccc(NC(=O)NCCN2CCCCC2)cc1	-17	3%	i	-22	-16%	i
O=c1[nH][nH]c(C(F)(F)F)c1C=Nc1cccc(Cl)c1	6	-2%	i	0	5%	i
COc1cccc(CNC(=O)C2CCCN(c3nnc(-n4c(C)ccc4C)s3)C2)c1OC (configuration not stated)	nt	nt	i	-19	nt	i
CC(=O)Oc1ccccc1C(=O)OCCN=C1NS(=O)(=O)c2ccccc21	14	3%	i	4	4%	i
CCOC(=O)c1cccc(NC(=O)Cn2c(=O)nc(-c3ccccc3F)c3cc(Cl)ccc32)c1	nt	nt	nt	5	nt	nt
O=[N+]([O-])c1ccccc1/C=N/N1CCN(c2ccc(Cl)cc2)CC1	2	-5%	10µM*	2	16%	?
CCCCCc1c(-c2ccc(F)cc2F)ncn1CCc1ccccc1OC	0	nt	13µM*	7	nt	?
